Here are results for 42 compounds from PubChem BioAssay (Tox21).

Test [1] has as its target Acetylcholinesterase (Homo sapiens) (UniProt P22303). Nature of the test: Acetylcholinesterase (AChE) small molecule antagonists: colormetric cell-based qHTS assay (AID 1347395). Further: nearly all actives have a fitted effect of over 30% in size. Further: potency means the concentration at half of the fitted maximal effect. An outline of the steps: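 In this cell-based qHTS, attached SH-SY5Y cells were treated with test chemicals for 30 min, after which acetylthiocholine hydrolysis was followed by DTNB colour development over 90 min at 37 C.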
For orientation: qHTS replaces the single test concentration by a dilution series.

The target is the same in test [2]. Nature of the test: Acetylcholinesterase (AChE) small molecule antagonists: enzyme-based qHTS assay (AID 1347397). Further: nearly all actives have a fitted effect of over 55% in size. Particulars: Potency: AChE enzyme activity inhibition; outcome: AChE enzyme activity inhibition. An outline of the steps: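 Colorimetric DTNB read-out of thiocholine released from acetylthiocholine by recombinant human AChE (50 mU/mL as dispensed). Compounds were preincubated 30 min at RT before substrate/DTNB addition, with a 10 min RT reaction.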

Test [3] has the same target. Nature of the test: Acetylcholinesterase (AChE) small molecule antagonists: fluorescence cell-based qHTS assay (AID 1347398). Further: nearly all actives have a fitted effect of over 50% in size. Further: potency means the concentration at half of the fitted maximal effect. Particulars: Potency: AChE activity; outcome: AChE activity. An outline of the steps: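 SH-SY5Y, 2,000 cells/well, attached overnight; cmpd 30 min 37 C; acetylthiocholine/Thiolite Green cocktail 40 min RT; fluorescence Ex/Em 490/520 nm.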
Test [4] shares this target. Nature of the test: Acetylcholinesterase (AChE) small molecule antagonists: enzyme-based qHTS assay with human liver microsomes (AID 1347399). Further: nearly all actives have a fitted effect of over 60% in size. Particulars: Potency: qHTS inhibition; outcome: qHTS inhibition. An outline of the steps:
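Recombinant human AChE (50 mU/mL in the enzyme mix) and human liver microsomes (0.25 mg/mL final) were preincubated with compound and NADPH (0.25 mg/mL final) for 30 min at 37 C. Acetylthiocholine/DTNB was then added; thiocholine was read colorimetrically after 10 min at room temperature.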

Unmarked numbers belong to inactive results. Records with an inconclusive call do not appear. Activity calls are given as the source filed them. The call rests on the fitted dose curve.
On the % scale 0 is the no-effect control and ±100 the full control effect.

Acetylcholinesterase (Homo sapiens), sequence (P22303 whole entry, looked up): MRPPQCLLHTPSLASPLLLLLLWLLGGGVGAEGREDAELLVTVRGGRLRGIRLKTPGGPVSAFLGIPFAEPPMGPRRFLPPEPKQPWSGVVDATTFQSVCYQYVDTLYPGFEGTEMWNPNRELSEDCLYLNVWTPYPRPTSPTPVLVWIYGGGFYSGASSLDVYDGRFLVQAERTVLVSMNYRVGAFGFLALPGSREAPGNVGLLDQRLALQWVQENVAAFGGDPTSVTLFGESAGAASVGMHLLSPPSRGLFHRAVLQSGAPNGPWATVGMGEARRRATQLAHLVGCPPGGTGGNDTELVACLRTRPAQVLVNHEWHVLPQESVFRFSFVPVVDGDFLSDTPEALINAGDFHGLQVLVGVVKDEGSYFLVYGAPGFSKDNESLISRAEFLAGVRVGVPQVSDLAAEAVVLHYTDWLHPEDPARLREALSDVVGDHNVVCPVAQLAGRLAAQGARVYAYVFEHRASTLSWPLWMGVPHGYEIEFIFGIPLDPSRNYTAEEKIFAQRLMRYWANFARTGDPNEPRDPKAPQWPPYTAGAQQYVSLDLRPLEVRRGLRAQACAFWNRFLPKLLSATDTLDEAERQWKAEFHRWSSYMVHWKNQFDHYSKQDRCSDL

For `CC(=O)Oc1ccc(C(C)=O)cc1`, the Potency entry in test [1], in test [2], in test [3] and in test [4] was “inactive” each time.

Regarding `O=[N+]([O-])c1ccc(Cl)cc1Cl`, the Potency result in test [1], in test [2], in test [3] and in test [4] was “inactive” each time.

Take `O=[N+]([O-])c1cncn1CCN1CCOCC1`: the Potency entry in test [1], in test [2], in test [3] and in test [4] was “inactive” throughout.

In the case of `CCCCCCCCCCCCCCCCN(C)C`, the activity, negative = inhibition in test [1] was -4.82% [at 10.5 µM]. Further, the activity change, negative = inhibition in test [2] was -0.395% [at 10.5 µM]; in test [3], -5.81% [at 10.5 µM]; in test [4], -0.307% [at 10.5 µM].

Consider `CCC(Cl)C(Cl)C(Cl)CC(Cl)C(Cl)C(C)Cl` (stereo not drawn), for which the Potency result in test [1], in test [2], in test [3] and in test [4] was “inactive” in each case.

Turning to `C=CC(C)(CCC=C(C)C)OC(=O)CC(C)C` (stereo not drawn), the Potency result in test [1], in test [2], in test [3] and in test [4] was “inactive” throughout.

Turning to `O=C1OC(=O)C2CCCCC12` (stereo not drawn), the Potency result in test [1], in test [2], in test [3] and in test [4] was “inactive” each time.

`Oc1ccc2c(c1)Cc1ccccc1-2`: the Potency result in test [1], in test [2], in test [3] and in test [4] was “inactive” each time.

With `CC(=O)c1ccc2c(c1)N(CCCN1CCC(CCO)CC1)c1ccccc1S2`, the values for the Potency in test [1] and in test [3] were 38.9 µM (active) and 17.4 µM (active), respectively. Further, the Potency result in test [2] and in test [4] was “inactive” in each case.

With `CCN(CC)CCNC(C(=O)OCCC(C)C)c1ccccc1` (stereo not drawn), the Potency result in test [1], in test [2], in test [3] and in test [4] was “inactive” each time.

`CC(C)COC(=O)COc1cc(Cl)c(Cl)cc1Cl`: the Potency result in test [1], in test [2], in test [3] and in test [4] was “inactive” in each case.

For the compound `O=C(/C=C/c1ccc(O)c(O)c1)O[C@@H]1C[C@](O)(C(=O)O)C[C@@H](O)[C@H]1O`, the Potency result in test [1], in test [2], in test [3] and in test [4] was “inactive” in each case.

`C=C(C)CCCC`: the Potency entry in test [1], in test [2], in test [3] and in test [4] was “inactive” each time.

Regarding `Sc1nc2ccccc2s1`, the Potency result in test [1], in test [2], in test [3] and in test [4] was “inactive” in each case.

As to `OCCCC1CCCCC1`, the Potency entry in test [1], in test [2], in test [3] and in test [4] was “inactive” in each case.

In the case of `C=C(C)C(=O)OCCCC`, the Potency result in test [1], in test [2], in test [3] and in test [4] was “inactive” throughout.

On to `CC(C)(C)C(=O)Oc1ccc(S(=O)(=O)Nc2ccccc2C(=O)NCC(=O)O)cc1`, for which the Potency entry in test [1], in test [2], in test [3] and in test [4] was “inactive” each time.

Consider `NC(=O)Nc1ccc(Cl)cc1`, for which the Potency result in test [1], in test [2], in test [3] and in test [4] was “inactive” in each case.

Take `C1CCCCCCCCCCC1`: in test [1], the activity, negative = inhibition is -0.403% [at 23.6 µM]. For the same compound, the activity change, negative = inhibition in test [2] is 0.515% [at 23.6 µM]; in test [3], 7.82% [at 23.8 µM]; in test [4], -0.0559% [at 23.6 µM].

`CCC(CC)CO`: the Potency entry in test [1], in test [2], in test [3] and in test [4] was “inactive” each time.

Turning to `Clc1ccccc1-c1nc(-c2ccncc2)no1`, the Potency result in test [1], in test [2], in test [3] and in test [4] was “inactive” throughout.

On to `Cc1occc1C(=O)Nc1ccc(C(=O)N2CCC(F)(F)/C(=C\C(=O)N3CCC(N4CCCCC4)CC3)c3ccccc32)cc1`, for which the Potency entry in test [1], in test [2], in test [3] and in test [4] was “inactive” throughout.

Consider `NC(=O)N1c2ccccc2CC(=O)c2ccccc21`, for which the Potency entry in test [1], in test [2], in test [3] and in test [4] was “inactive” throughout.

Regarding `Nc1ccc(F)cc1F`, the Potency result in test [1], in test [2], in test [3] and in test [4] was “inactive” throughout.

As to `CCCOC(=O)c1ccc(N)cc1`, the Potency entry in test [1], in test [2], in test [3] and in test [4] was “inactive” in each case.

For `N#CC1(N)CCCCC1`, the Potency result in test [1], in test [2], in test [3] and in test [4] was “inactive” in each case.

Turning to `c1coc(Cn2cccc2)c1`, the Potency result in test [1], in test [2], in test [3] and in test [4] was “inactive” each time.

For `C#C[C@]1(OC(C)=O)CC[C@H]2[C@@H]3CCC4=C[C@@H](OC(C)=O)CC[C@@H]4[C@H]3CC[C@@]21C`, the Potency entry in test [1], in test [2], in test [3] and in test [4] was “inactive” throughout.

With `O=C1OC[C@H](Cc2cccc(O)c2)[C@H]1Cc1cccc(O)c1`, the Potency result in test [1], in test [2], in test [3] and in test [4] was “inactive” in each case.

`OCc1ccccn1`: the Potency result in test [1], in test [2], in test [3] and in test [4] was “inactive” in each case.

On to `SC1CCCCC1`, for which the Potency result in test [1], in test [2], in test [3] and in test [4] was “inactive” in each case.

As to `O=c1cc(-c2ccccc2)oc2ccc3ccccc3c12`, the Potency entry in test [1], in test [2], in test [3] and in test [4] was “inactive” in each case.

As for `O=C(/N=N/C(=O)OCc1ccccc1)OCc1ccccc1`, the Potency entry in test [1], in test [2], in test [3] and in test [4] was “inactive” in each case.

As for `COc1ccc2c(c1)C(=O)N(CCc1ccc(S(=O)(=O)NC(=O)NC3CCCCC3)cc1)C(=O)C2(C)C`, the Potency result in test [1], in test [2], in test [3] and in test [4] was “inactive” in each case.

On to `O=C1C(O)=C(O)C(=O)C(O)=C1O`, for which the Potency entry in test [1], in test [2], in test [3] and in test [4] was “inactive” in each case.

For `CCCCCCCCCCCC(=O)[O][Sn]([CH2]CCC)([CH2]CCC)[O]C(=O)CCCCCCCCCCC`, the Potency entry in test [1], in test [2], in test [3] and in test [4] was “inactive” each time.

For `Clc1ccc(C(Cn2ccnc2)OCc2ccc(Sc3ccccc3)cc2)c(Cl)c1` (stereo not drawn), the Potency entry in test [1], in test [2], in test [3] and in test [4] was “inactive” each time.

For `CCC(=O)OCc1ccc(OC)cc1`, the Potency entry in test [1], in test [2], in test [3] and in test [4] was “inactive” each time.

`N=C(N)S(=O)O`: the Potency entry in test [1], in test [2], in test [3] and in test [4] was “inactive” throughout.

In the case of `C=C(C)C(=O)OCCC[Si](Cl)(Cl)Cl`, the Potency entry in test [1], in test [2], in test [3] and in test [4] was “inactive” each time.

For the compound `CC(NC(CCc1ccccc1)C(=O)O)C(=O)N1C(=O)N(C)CC1C(=O)O` (stereo not drawn), the Potency result in test [1], in test [2], in test [3] and in test [4] was “inactive” each time.

Consider `CCCC(=O)C(=O)O`, for which the Potency entry in test [1], in test [2], in test [3] and in test [4] was “inactive” throughout.
